Experimental data taken from PubChem BioAssay (EPA / NIEHS).
Activity calls are given as the source filed them. How the source made its calls: active means hit-call score of the fitted dose curve at least 0.9, where 1 is the maximum; inactive means score below 0.9.

Tests used:
Conditions in all cases: mRNA level, 48 h; actives raise or lower the signal
[1] = read-out: Cyclin D1 (CCND1), CCND1 (gene 595); experiment: LTEA_HepaRG_CCND1: Life Technologies and Expression Analysis (LTEA) Assay for Cyclin D1 (CCND1) using HepaRG (AID 2283451);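 on AC50: TaqMan qRT-PCR transcript level normalised to ACTB GAPDH and POLR2A housekeeping genes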
How it was run: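 HepaRG plated 48 h, medium switched to serum-free induction medium, chemicals added in duplicate (top 100 uM, half-log steps, 0.5% DMSO) for 48 h, cells lysed, RNA measured by TaqMan qRT-PCR.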

[2] = read-out: catalase (CAT), CAT (gene 847); experiment: LTEA_HepaRG_CAT: Life Technologies and Expression Analysis (LTEA) Assay for catalase (CAT) using HepaRG (AID 2283452)
How it was run: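 Expression of CAT was quantified by TaqMan qRT-PCR with ACTB/GAPDH/POLR2A normalization after 48 h chemical exposure of HepaRG. Eight-point half-log series, top 100 uM, in 0.5% DMSO; gain or loss fitted against vehicle.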

[3] = read-out: flavin-containing dimethylaniline monooxygenases 3 (FMO3), FMO3 (gene 2328); experiment: LTEA_HepaRG_FMO3: Life Technologies and Expression Analysis (LTEA) Assay for flavin-containing dimethylaniline monooxygenases 3 (FMO3) using HepaRG (AID 2283453);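 on AC50: FMO3 transcript by TaqMan qRT-PCR normalized to ACTB GAPDH and POLR2A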
How it was run: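 HepaRG, 48 h exposure, 8-pt half-log series from 100 uM, 0.5% DMSO vehicle, duplicates; FMO3 transcript by Fluidigm TaqMan qRT-PCR, housekeeping-normalized; gain/loss fit vs DMSO.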

[4] = read-out: Cytochrome P450 (CYP1A1), CYP1A1 (gene 1543); experiment: LTEA_HepaRG_CYP1A1: Life Technologies and Expression Analysis (LTEA) Assay for Cytochrome P450 (CYP1A1) using HepaRG (AID 2283454)
How it was run: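 HepaRG, 48 h post-plating switched to serum-free induction medium; 8-pt conc-response (top 100 uM, half-log, 0.5% DMSO), duplicates, 48 h. Lysis in RLT, TaqMan qRT-PCR for CYP1A1; gain or loss vs DMSO.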

[5] = read-out: CFLAR gene, CFLAR (gene 8837); experiment: LTEA_HepaRG_CFLAR: Life Technologies and Expression Analysis (LTEA) Assay for CFLAR gene using HepaRG (AID 2283455)
How it was run: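 HepaRG, 48 h exposure, 8-pt conc-response (100 uM top, half-log), 0.5% DMSO vehicle, duplicates. CFLAR expression by qRT-PCR; ACTB/GAPDH/POLR2A normalization; gain or loss fit vs DMSO baseline.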

[6] = read-out: Forkhead box O1 (FOXO1), FOXO1 (gene 2308); experiment: LTEA_HepaRG_FOXO1: Life Technologies and Expression Analysis (LTEA) Assay for Forkhead box O1 (FOXO1) using HepaRG (AID 2283456)
How it was run: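 Readout is FOXO1 transcript level by multiplexed qRT-PCR against three housekeeping genes, curve-fitted in both directions relative to 0.5% DMSO vehicle. Human HepaRG cultures received chemicals for 48 h, up to 100 uM in half-log steps.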

[7] = read-out: growth arrest and DNA damage 45 (GADD45A), GADD45A (gene 1647); experiment: LTEA_HepaRG_GADD45A: Life Technologies and Expression Analysis (LTEA) Assay for growth arrest and DNA damage 45 (GADD45A) using HepaRG (AID 2283458)
How it was run: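 Differentiated HepaRG cells were exposed in duplicate for 48 h in serum-free induction medium to 8-point half-log concentrations up to 100 uM in 0.5% DMSO. GADD45A mRNA was measured by TaqMan qRT-PCR, normalized to ACTB, GAPDH and POLR2A, with bidirectional fitting versus DMSO.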

[8] = read-out: Forkhead box O3 (FOXO3), FOXO3 (gene 2309); experiment: LTEA_HepaRG_FOXO3: Life Technologies and Expression Analysis (LTEA) Assay for Forkhead box O3 (FOXO3) using HepaRG (AID 2283459)
How it was run: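 HepaRG, 48 h post-dose; 8 conc., half-log from 100 uM, 0.5% DMSO, duplicates; serum-free induction medium. Readout: FOXO3 mRNA, TaqMan qRT-PCR, housekeeping-normalized. Bidirectional curve fit vs DMSO baseline.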

[9] = read-out: ABC Transporter (ABCB1), ABCB1 (gene 5243); experiment: LTEA_HepaRG_ABCB1: Life Technologies and Expression Analysis (LTEA) Assay for ABC Transporter (ABCB1) using HepaRG (AID 2283460)
How it was run: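 Expression of ABCB1 was quantified by qRT-PCR against three housekeeping genes after human HepaRG cultures received test chemicals for 48 hours. Concentrations spanned eight half-log steps topping at 100 uM in 0.5% DMSO; gain or loss of signal was fitted relative to vehicle.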

[10] = read-out: growth arrest and DNA damage 45 (GADD45B), GADD45B (gene 4616); experiment: LTEA_HepaRG_GADD45B: Life Technologies and Expression Analysis (LTEA) Assay for growth arrest and DNA damage 45 (GADD45B) using HepaRG (AID 2283461)
How it was run: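 HepaRG, ~100,000 cells/well, 48 h plating; serum-free induction medium; cpd 100 uM top, half-log x8, 0.5% DMSO, duplicate, 48 h; lysis in RLT, RNA isolation, qRT-PCR; norm ACTB/GAPDH/POLR2A; bidirectional fit vs DMSO.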

[11] = read-out: ABC Transporter (ABCB11), ABCB11 (gene 8647); experiment: LTEA_HepaRG_ABCB11: Life Technologies and Expression Analysis (LTEA) Assay for ABC Transporter (ABCB11) using HepaRG (AID 2283463)
How it was run: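 ABCB11 transcript levels are read by Fluidigm TaqMan qRT-PCR after 48 h chemical treatment of human HepaRG cells. Concentrations span 100 uM downward in half-log steps with 0.5% DMSO; gain or loss is fitted against DMSO controls.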

[12] = read-out: ABC Transporter (ABCC2), ABCC2 (gene 1244); experiment: LTEA_HepaRG_ABCC2: Life Technologies and Expression Analysis (LTEA) Assay for ABC Transporter (ABCC2) using HepaRG (AID 2283464)
How it was run: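 HepaRG, 48 h post-plating; serum-free induction medium; cpd 8-pt, 100 uM top, half-log, 0.5% DMSO, duplicate, 48 h. Readout: ABCC2 mRNA by qRT-PCR, norm. ACTB/GAPDH/POLR2A. Bidirectional fit vs DMSO baseline.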

[13] = read-out: Broad substrate specificity ATP-binding cassette transporter ABCG2 (Homo sapiens) (UniProt Q9UNQ0); experiment: LTEA_HepaRG_ABCG2: Life Technologies and Expression Analysis (LTEA) Assay for ABC Transporter (ABCG2) using HepaRG (AID 2283465)
How it was run: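 Read-out is ABCG2 mRNA induction or loss quantified by qRT-PCR after 48 h chemical treatment of human HepaRG cells, normalized to three housekeeping genes. Concentrations reached 100 uM top in half-log steps; fitting was bidirectional against 0.5% DMSO.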

[14] = read-out: ATP-citrate lyase (ACLY), ACLY (gene 47); experiment: LTEA_HepaRG_ACLY: Life Technologies and Expression Analysis (LTEA) Assay for ATP-citrate lyase (ACLY) using HepaRG (AID 2283466)
How it was run: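 HepaRG, 48 h exposure, 8-pt half-log dilutions (top 100 uM), 0.5% DMSO. Readout: ACLY mRNA, TaqMan qRT-PCR, housekeeping-normalized (ACTB/GAPDH/POLR2A). Bidirectional curve fit vs DMSO.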

[15] = read-out: Peroxisomal acyl-coenzyme A oxidase 1 (ACOX1) gene, ACOX1 (gene 51); experiment: LTEA_HepaRG_ACOX1: Life Technologies and Expression Analysis (LTEA) Assay for Peroxisomal acyl-coenzyme A oxidase 1 (ACOX1) gene using HepaRG (AID 2283467)
How it was run: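 Measured by qRT-PCR against three housekeeping genes: ACOX1 transcript change in human HepaRG cells after 48 h dosing. Concentrations ran up to 100 uM in half-log steps. Curves were fitted bidirectionally relative to 0.5% DMSO.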

[16] = read-out: Alkaline Phosphatase, Placental (ALPP) gene, ALPP (gene 250); experiment: LTEA_HepaRG_ALPP: Life Technologies and Expression Analysis (LTEA) Assay for Alkaline Phosphatase, Placental (ALPP) gene using HepaRG (AID 2283468)
How it was run: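 HepaRG, 48 h plating then 48 h dosing, serum-free induction medium, 0.5% DMSO. 8 conc, half-log, max 100 uM, duplicates. Endpoint: ALPP transcript by qRT-PCR, housekeeping-normalized; gain or loss fitted vs DMSO.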

[17] = read-out: Bcl-2 (BAD) gene, BAD (gene 572); experiment: LTEA_HepaRG_BAD: Life Technologies and Expression Analysis (LTEA) Assay for Bcl-2 (BAD) gene using HepaRG (AID 2283469)
How it was run: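 BAD transcript change, measured by qRT-PCR against three housekeeping genes and fitted in both directions relative to 0.5% DMSO, after 48 h chemical treatment of human HepaRG liver cells at concentrations up to 100 uM.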

[18] = read-out: Bcl-2 (BAX) gene, BAX (gene 581); experiment: LTEA_HepaRG_BAX: Life Technologies and Expression Analysis (LTEA) Assay for Bcl-2 (BAX) gene using HepaRG (AID 2283470)
How it was run: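 Differentiated human HepaRG cells, plated 48 h then switched to serum-free induction medium, were exposed 48 h to 8 half-log concentrations up to 100 uM in 0.5% DMSO; BAX mRNA measured by qRT-PCR, normalized to ACTB, GAPDH, POLR2A.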

[19] = read-out: ABC Transporter (ABCC3), ABCC3 (gene 8714); experiment: LTEA_HepaRG_ABCC3: Life Technologies and Expression Analysis (LTEA) Assay for ABC Transporter (ABCC3) using HepaRG (AID 2283462)
How it was run: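 Human HepaRG, 48 h dosing, 8-pt half-log series from 100 uM, 0.5% DMSO vehicle, duplicates. ABCC3 mRNA by TaqMan qRT-PCR, housekeeping-normalized; bidirectional curve fit vs DMSO.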

Measured: AC50

Broad substrate specificity ATP-binding cassette transporter ABCG2 (Homo sapiens), sequence (Q9UNQ0 whole entry, looked up): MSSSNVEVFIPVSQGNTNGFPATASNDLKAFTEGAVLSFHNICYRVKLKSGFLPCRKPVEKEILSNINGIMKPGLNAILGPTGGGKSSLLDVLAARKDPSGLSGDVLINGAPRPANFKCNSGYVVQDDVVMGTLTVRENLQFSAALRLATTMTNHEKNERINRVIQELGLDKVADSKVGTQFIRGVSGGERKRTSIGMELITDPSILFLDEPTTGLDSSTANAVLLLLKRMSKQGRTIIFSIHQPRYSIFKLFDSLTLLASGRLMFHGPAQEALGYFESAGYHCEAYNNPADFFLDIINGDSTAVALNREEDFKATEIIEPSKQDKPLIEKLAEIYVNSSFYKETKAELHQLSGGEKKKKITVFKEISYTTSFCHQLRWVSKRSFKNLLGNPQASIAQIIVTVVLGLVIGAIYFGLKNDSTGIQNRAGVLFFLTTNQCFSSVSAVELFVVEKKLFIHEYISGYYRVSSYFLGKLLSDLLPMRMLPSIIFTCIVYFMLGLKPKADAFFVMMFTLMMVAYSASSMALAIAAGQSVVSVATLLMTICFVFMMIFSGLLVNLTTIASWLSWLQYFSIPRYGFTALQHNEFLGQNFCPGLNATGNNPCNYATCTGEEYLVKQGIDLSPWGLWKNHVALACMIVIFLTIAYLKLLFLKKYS

COc1ccc(-c2ccccc2)cc1NNC(=O)OC(C)C
active: [4] 75.1 µM
inactive: [1] | [2] | [3] | [5] | [6] | [7] | [8] | [9] | [10] | [11] | [12] | [13] | [14] | [15] | [16] | [17] | [18]

Nc1c(Cl)c(Cl)nc(C(=O)O)c1Cl
active: [4] 50 µM
inactive: [1] | [2] | [3] | [5] | [6] | [7] | [9] | [10] | [19] | [11] | [12] | [13] | [14] | [15] | [16] | [17] | [18]

CCCCC(O)(Cn1cncn1)c1ccc(Cl)cc1Cl (stereo not drawn)
inactive: [10] | [13] | [17]
active: [1] 57.7 µM | [2] 73 µM | [3] 75.9 µM | [4] 12.9 µM | [5] 66.5 µM | [6] 80.2 µM | [7] 89.9 µM | [9] 11.8 µM | [11] 68.6 µM | [12] 79.9 µM | [14] 12.3 µM | [15] 69.4 µM | [16] 73.3 µM | [18] 74.6 µM

COP(=S)(OC)Oc1ccc([N+](=O)[O-])c(C)c1
active: [4] 50 µM
inactive: [1] | [2] | [3] | [5] | [6] | [9] | [10] | [11] | [12] | [13] | [14] | [15] | [16] | [17] | [18]

CN/C(=N\[N+](=O)[O-])NCc1cnc(Cl)s1
inactive: [1] | [2] | [3] | [4] | [5] | [6] | [8] | [9] | [10] | [11] | [12] | [14] | [15] | [16] | [17] | [18]
active: [13] 28.6 µM

N#CN=C1SCCN1Cc1ccc(Cl)nc1
inactive: [1] | [2] | [3] | [4] | [5] | [6] | [9] | [10] | [11] | [12] | [13] | [14] | [15] | [16] | [17] | [18]

Cn1c(-c2ccccc2)cc(-c2ccccc2)[n+]1C
active: [1] 75.6 µM | [2] 21.9 µM | [3] 50 µM | [4] 75 µM | [5] 82.3 µM | [6] 77.7 µM | [8] 2.57 µM | [11] 24.4 µM | [12] 62.6 µM | [15] 21.2 µM | [16] 50 µM
inactive: [7] | [13] | [14] | [17] | [18]
